23 molecules from PubChem BioAssay (EPA / NIEHS) can be followed below.

Results filed as inconclusive are left out. Active and inactive are the calls of the source. The calls were made as follows: active = hit-call score of the fitted dose curve at least 0.9, where 1 is the maximum; inconclusive = response in the unintended direction; inactive = score below 0.9.

The test deals with Androgen receptor (Homo sapiens) (UniProt P10275). Kind of test: ATG_AR_TRANS: Attagene TRANS-FACTORIAL HepG2 Assay for human Androgen Receptor (AR) (AID 2282973). The settings on record: HepG2 Attagene TRANS-FACTORIAL AR reporter transcription. The gist of the method: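 HepG2 cells transiently transfected with AR-Gal4 chimera and GAL4-UAS reporter units; chemical exposure 24 h. Reporter mRNA quantified by RT-PCR with fluorescent labelling and capillary electrophoresis; gain-of-signal fitted against DMSO.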
Androgen receptor (Homo sapiens), sequence (P10275 whole entry, looked up, the tested form may be a part): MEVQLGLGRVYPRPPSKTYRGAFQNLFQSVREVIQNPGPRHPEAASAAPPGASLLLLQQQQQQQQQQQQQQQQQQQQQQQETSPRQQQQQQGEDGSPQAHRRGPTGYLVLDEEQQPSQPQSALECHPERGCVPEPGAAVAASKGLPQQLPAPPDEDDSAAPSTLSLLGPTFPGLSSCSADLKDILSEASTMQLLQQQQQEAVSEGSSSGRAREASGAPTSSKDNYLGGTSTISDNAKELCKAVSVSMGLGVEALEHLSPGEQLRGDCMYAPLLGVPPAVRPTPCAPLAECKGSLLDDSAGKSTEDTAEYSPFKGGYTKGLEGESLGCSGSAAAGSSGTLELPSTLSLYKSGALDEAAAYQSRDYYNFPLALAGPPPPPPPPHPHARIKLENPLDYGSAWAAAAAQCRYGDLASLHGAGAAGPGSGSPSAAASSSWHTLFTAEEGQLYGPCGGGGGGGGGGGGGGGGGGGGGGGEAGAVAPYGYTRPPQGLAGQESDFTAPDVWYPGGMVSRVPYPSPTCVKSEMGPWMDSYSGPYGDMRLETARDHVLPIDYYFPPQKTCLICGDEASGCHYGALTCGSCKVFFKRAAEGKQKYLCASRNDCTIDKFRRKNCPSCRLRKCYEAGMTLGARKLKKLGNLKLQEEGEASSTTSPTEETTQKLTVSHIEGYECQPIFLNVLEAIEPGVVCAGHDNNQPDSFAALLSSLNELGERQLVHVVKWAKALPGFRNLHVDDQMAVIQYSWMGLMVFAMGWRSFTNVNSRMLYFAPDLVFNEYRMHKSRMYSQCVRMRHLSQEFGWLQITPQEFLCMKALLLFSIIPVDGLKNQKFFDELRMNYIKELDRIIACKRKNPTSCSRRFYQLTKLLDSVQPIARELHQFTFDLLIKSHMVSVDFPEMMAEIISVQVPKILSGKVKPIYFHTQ
Turning to `CC1(C)C2=CCCC(C)(C)[C@]23CC[C@H]1C3`, the outcome was inactive.
The same measure for `O=c1cc(-c2ccccc2)oc2ccccc12`: “inactive”.
Next, `BrCc1cccc(Oc2ccccc2)c1`: “inactive”.
The same measure for `O=C(C=Cc1ccccc1)OCC=Cc1ccccc1`: “inactive”; for `FC(F)(F)C1(F)C(F)(F)C(F)(F)C(F)(F)C1(F)F`: “inactive”; for `CCN(CC)CCOc1ccc(C(=C(Cl)c2ccccc2)c2ccccc2)cc1`: “inactive”.
With `CC1=CC2C3C=CC(C3)C2C1C` (stereo not drawn), the result was inactive.
Next, `CCCCOCCOCCOCc1cc2c(cc1CCC)OCO2`: “inactive”; `Cc1nn(C)c(Oc2ccccc2)c1C=NOCc1ccc(C(=O)OC(C)(C)C)cc1`: “inactive”; `NCC(F)(F)C(F)(F)C(F)(F)C(F)(F)C(F)(F)C(F)(F)C(F)(F)F`: “inactive”.
Next, `COCC1CCC(CO)CC1` (stereo not drawn): “inactive”; `CCCCCCCCCC(=O)O`: “inactive”; `O=C(O)CCC(F)(F)C(F)(F)C(F)(F)C(F)(F)C(F)(F)F`: “inactive”.
The same measure for `COc1cc(C=O)ccc1O`: “inactive”; for `CSc1ccc(Oc2ccc(S(N)(=O)=O)cc2CN(C)C)cc1C`: “inactive”; for `Cn1cccc1`: “inactive”.
For the molecule `Cc1nc(-c2ccc3c(c2)CCN(CCC2CCC(NC(=O)/C=C/c4ccc(F)cc4)CC2)CC3)no1` (stereo not drawn), the outcome was inactive.
With `CC(C)(c1ccc(O)cc1)c1ccc(O)cc1`, the molecule was classed as inactive.
Next, `CC1(C)[C@H](C=C(Cl)Cl)[C@H]1C(=O)OCc1cccc(Oc2ccccc2)c1`: “inactive”; `O=C(c1ccccc1)c1ccccc1`: “inactive”.
The same measure for `COC(=O)Cc1cccc2ccccc12`: “inactive”; for `NC(=O)OCC(COC(N)=O)c1ccccc1`: “inactive”.
With `CC1=CC(=O)c2ccccc2C1=O`, the molecule was classed as inactive.
